# Data taken from ChEMBL document CHEMBL4513146, “CO-ADD screening of Karazin Kharkiv National University (Ukraine) compounds”.
# Potency and affinity values are given separately.
# Columns and labels:
# [1] = tested on: Staphylococcus aureus; settings: Concentration 32 ug.mL-1;; ASSAY_TEST Inhibition of Bacterial Growth; detection method Absorption (OD600); MEDIA CAMHB; plate type 384well; NBS; CORNING #3640; time 18 hr
# [2] = tested on: Escherichia coli; settings: Concentration 32 ug.mL-1;; ASSAY_TEST Inhibition of Bacterial Growth; detection method Absorption (OD600); MEDIA CAMHB; plate type 384well; NBS; CORNING #3640; time 18 hr
Compound,Inhibition [1],Inhibition [2]
Cc1nnc2ccc(S(=O)(=O)N(Cc3cccc(F)c3)c3ccc(Cl)cc3)cn12,9.42%,-6.55%
Cc1ccccc1NC(=O)Cn1nc2c3cc(-c4ccc(Cl)cc4)nn3ccn2c1=O,14.21%,4.06%
Cc1cccc(CSc2nnc3c(=O)n(-c4ccc(Br)cc4)ccn23)c1,20.89%,1.19%
NC(=O)CSc1nnc2c(=O)n(-c3ccccc3)ccn12,9.05%,0.29%
